From PubChem BioAssay (NCATS)
Several values for one entry are separate records, joined by “and”; a condition that tells them apart may be missing. Equal entries are not always repeated. Inconclusive results are not listed. Activity calls are given as the source filed them. Unless noted, calls follow the shape of the full dose curve.

Experiments:
[1] = qHTS assay for small molecule agonists of retinoid X receptor alpha signaling (AID 588544); conditions: HEK293T RXRa-UAS-bla, beta-lactamase reporter, 18 h; 530 nm emission;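 as to activation: 0% = DMSO basal wells and 100% = reference agonist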
[2] = target: Retinoic acid receptor RXR-alpha (Homo sapiens) (UniProt P19793); assay: as above; conditions: HEK293T RXRa-UAS-bla, beta-lactamase reporter, 18 h; series mostly up to 76.7 µM
Retinoic acid receptor RXR-alpha (Homo sapiens), sequence (P19793 whole entry, looked up): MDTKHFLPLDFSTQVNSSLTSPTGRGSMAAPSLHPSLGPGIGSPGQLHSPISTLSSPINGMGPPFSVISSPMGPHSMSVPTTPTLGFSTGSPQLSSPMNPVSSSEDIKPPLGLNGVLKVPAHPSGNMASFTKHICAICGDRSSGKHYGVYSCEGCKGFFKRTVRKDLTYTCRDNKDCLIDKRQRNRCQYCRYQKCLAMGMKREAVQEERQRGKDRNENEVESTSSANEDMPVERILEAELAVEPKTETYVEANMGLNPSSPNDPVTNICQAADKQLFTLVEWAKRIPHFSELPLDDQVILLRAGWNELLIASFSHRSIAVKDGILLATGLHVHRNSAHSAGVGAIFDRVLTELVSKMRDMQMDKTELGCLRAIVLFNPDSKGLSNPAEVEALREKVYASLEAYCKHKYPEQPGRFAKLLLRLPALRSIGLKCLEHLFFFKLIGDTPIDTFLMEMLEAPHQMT

[3] = target: Thyroid hormone receptor beta (Homo sapiens) (UniProt P10828); assay: qHTS assay for small molecule agonists of thyroid hormone receptor beta signaling (AID 588545); conditions: TR-UAS-bla GripTite HEK 293, beta-lactamase ratio, agonist mode, 18 h, percent of T3 response, DMSO as zero; series mostly up to 76.7 µM;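 also: 0% = DMSO only and 100% = 10 nM T3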
Thyroid hormone receptor beta (Homo sapiens), sequence (P10828 whole entry, looked up): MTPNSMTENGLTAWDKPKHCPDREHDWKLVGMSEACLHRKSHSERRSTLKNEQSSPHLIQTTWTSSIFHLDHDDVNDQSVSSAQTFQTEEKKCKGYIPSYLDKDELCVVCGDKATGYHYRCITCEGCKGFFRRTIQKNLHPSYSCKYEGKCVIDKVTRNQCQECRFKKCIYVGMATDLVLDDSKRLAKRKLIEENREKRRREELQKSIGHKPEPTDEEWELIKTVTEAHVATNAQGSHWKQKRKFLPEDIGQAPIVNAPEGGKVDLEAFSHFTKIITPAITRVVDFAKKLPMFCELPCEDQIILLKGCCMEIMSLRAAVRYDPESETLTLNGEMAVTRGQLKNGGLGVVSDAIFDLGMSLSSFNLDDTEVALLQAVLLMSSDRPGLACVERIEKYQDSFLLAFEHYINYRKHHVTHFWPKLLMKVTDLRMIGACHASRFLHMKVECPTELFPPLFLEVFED
How it was run: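 Efficacy and EC50 values derive from Hill fits of qHTS titration data, normalized to 10 nM T3 and DMSO-only wells. HEK 293 reporter cells were stimulated for 18 hrs at 37 C, with beta-lactamase activity measured by CCF4 fluorescence.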

[4] = qHTS assay for small molecule antagonists of retinoid X receptor alpha signaling (AID 588546; active = well fitted inhibition curve with a large enough effect in the signal ratio, with a control signal flat, not every such curve was filed as active; the % refers to the signal ratio;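 also: cells stimulated with 9-cis-retinoic acid as agonist; % is scaled to controls: 0 for no effect and ±100 for the full control effect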); conditions: HEK293T RXRa-UAS-bla, beta-lactamase ratio, antagonist mode; measured here: W530 green channel, cytotoxicity proxy
How it was run: (§1)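 Beta-lactamase reporter inhibition, read as CCF4 fluorescence ratio (ex 405, em 460/530 nm) after 2 h at RT. HEK293T UAS-bla cells, 2500/well, were stimulated with 9-cis-RA at 500 or 100 nM final alongside test compound for 18 h at 37 C.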

[5] = target: Retinoic acid receptor RXR-alpha (Homo sapiens) (UniProt P19793); assay: as above; conditions: HEK293T RXRa-UAS-bla, beta-lactamase ratio, antagonist mode
How it was run: as §1

[6] = target: Thyroid hormone receptor beta (Homo sapiens) (UniProt P10828); assay: qHTS assay for small molecule antagonists of thyroid hormone receptor beta signaling (AID 588547; active = well fitted inhibition curve with a large enough effect in the signal ratio, with a control signal flat, not every such curve was filed as active; the % refers to the signal ratio;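 also: cells stimulated with 0.4 nM T3 agonist during compound exposure; % is scaled to controls: 0 for no effect and ±100 for the full control effect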); conditions: TR-UAS-bla HEK293, beta-lactamase ratio, antagonist mode, 18 h
How it was run: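 TR-UAS-bla GripTite HEK293 cells in 2% charcoal/dextran FBS medium; compounds 0.59 nM to 92 uM with T3 at 0.4nM final, 18 h at 37 C. Beta-lactamase read by CCF4 fluorescence (460/530 nm); Hill fits gave IC50 and efficacy.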

[7] = target: Voltage-gated inwardly rectifying potassium channel KCNH2 (Homo sapiens) (UniProt Q12809); assay: qHTS Assay for Small Molecule Inhibitors of the Human hERG Channel Activity (AID 588834; active = well fitted inhibition curve with a large enough effect;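 also: top concentration of the series differs between compounds; % is scaled to controls: 0 for no effect and ±100 for the full control effect; lower thallium flux fluorescence means stronger hERG block; nearly all actives have a fitted effect of over 50% in size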); conditions: U2OS BacMam hERG, FluxOR thallium flux fluorescence; series mostly up to 92.2 µM
Voltage-gated inwardly rectifying potassium channel KCNH2 (Homo sapiens), sequence (Q12809 whole entry, looked up): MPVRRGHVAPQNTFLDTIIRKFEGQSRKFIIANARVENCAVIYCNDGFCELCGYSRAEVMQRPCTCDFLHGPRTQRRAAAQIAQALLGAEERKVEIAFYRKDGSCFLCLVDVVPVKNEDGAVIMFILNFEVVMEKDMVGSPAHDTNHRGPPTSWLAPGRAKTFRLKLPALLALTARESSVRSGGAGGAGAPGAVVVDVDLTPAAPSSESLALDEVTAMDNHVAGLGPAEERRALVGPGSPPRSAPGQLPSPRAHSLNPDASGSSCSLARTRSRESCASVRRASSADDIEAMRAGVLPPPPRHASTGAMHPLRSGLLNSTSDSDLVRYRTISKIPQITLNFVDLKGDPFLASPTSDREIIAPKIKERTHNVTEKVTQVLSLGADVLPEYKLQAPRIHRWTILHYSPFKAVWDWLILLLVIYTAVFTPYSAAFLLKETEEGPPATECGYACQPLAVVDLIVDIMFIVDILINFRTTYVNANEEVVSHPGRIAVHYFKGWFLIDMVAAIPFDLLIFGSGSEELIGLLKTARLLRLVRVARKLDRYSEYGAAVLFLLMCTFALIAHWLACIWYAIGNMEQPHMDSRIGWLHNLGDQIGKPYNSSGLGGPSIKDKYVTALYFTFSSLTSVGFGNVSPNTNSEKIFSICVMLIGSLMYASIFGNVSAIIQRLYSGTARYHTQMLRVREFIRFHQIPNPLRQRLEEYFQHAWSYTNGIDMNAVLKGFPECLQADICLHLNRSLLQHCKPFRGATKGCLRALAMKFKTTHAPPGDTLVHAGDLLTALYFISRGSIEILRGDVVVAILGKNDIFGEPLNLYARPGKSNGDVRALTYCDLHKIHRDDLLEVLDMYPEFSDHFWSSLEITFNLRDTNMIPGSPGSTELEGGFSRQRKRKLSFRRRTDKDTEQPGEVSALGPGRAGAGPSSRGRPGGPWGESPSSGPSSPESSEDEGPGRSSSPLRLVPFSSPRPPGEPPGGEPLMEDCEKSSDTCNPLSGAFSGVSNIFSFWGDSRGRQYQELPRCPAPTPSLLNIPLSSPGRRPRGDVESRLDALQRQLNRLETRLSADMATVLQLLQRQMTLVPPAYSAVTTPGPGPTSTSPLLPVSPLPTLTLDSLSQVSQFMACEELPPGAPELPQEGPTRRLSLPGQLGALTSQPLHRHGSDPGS
How it was run: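 U2OS cells BacMam-transduced with hERG, 2000 cells/well, compound ~10 min at 37 °C before stimulation buffer. FluxOR thallium flux fluorescence read kinetically on FDSS; decrease indicates block; AC50 from Hill fits.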

[8] = qHTS assay for small molecule agonists of the antioxidant response element (ARE) signaling pathway (AID 651741; active = well fitted activation curve with a large enough effect in the signal ratio; the % refers to the signal ratio; also: potency is read from the fitted curve at half-maximal effect; as to activation: % of control where 0% means no effect); conditions: HepG2 ARE-bla reporter, beta-lactamase FRET ratio, 16 h; series mostly up to 96 µM
How it was run: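 CellSensor ARE-bla HepG2 cells (2,000/well) carrying ARE-driven beta-lactamase, exposed 16 h at 37 C. LiveBLAzer B/G FRET substrate added for 2 h at room temperature; fluorescence intensity read.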

[9] = qHTS assay for small molecule activators of the p53 signaling pathway (AID 651743; active = well fitted activation curve with a large enough effect in the signal ratio, not every such curve was filed as active; the % refers to the signal ratio; also: % of control where 0% means no effect); conditions: HCT-116 p53RE-bla, beta-lactamase FRET ratio, 16 h; stronger effect = higher value
How it was run: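 p53RE-bla HCT-116 cells carrying a beta-lactamase reporter under p53 response elements were exposed to compounds for 16 hours at 37 C. Reporter activity read as fluorescence after 2 hours at room temperature with LiveBLAzer B/G FRET substrate.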

[10] = qHTS assay for small molecule activators of the nuclear factor-kappa B (NF-kB) signaling pathway (AID 651749; active = well fitted activation curve with a large enough effect in the signal ratio; the % refers to the signal ratio; also: % of control where 0% means no effect); conditions: NF-kB-bla ME-180 cells, beta-lactamase FRET ratio, 16 h; stronger effect = higher value
How it was run: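 NF-kB-bla ME-180 cells carrying a beta-lactamase reporter under an NF-kB response element, 2,000 cells/well, exposed to compound for 16 hr at 37C; FRET-based beta-lactamase fluorescence read-out of pathway activation.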

Row | SMILES | max response [1] | outcome [2] | outcome [3] | max response [4] | max response [5] | activity change % (negative = inhibition) [6] | Potency [7] | Potency [8] | activation [9] | activation [10]
1 | CCCCC(CC)C(=O)O (configuration not stated) | 12.4% | inactive | inactive | -3.23% | 4.48% (inactive) | -2.96% (inactive) | inactive | inactive |  | 
2 | CCOC(C)(C)C | -2.56% | inactive | inactive | -1.08% | 3.08% (inactive) | -6.37% (inactive) | inactive | inactive | -0.539% (inactive) | 0.0467% (inactive)
3 | CC(=O)c1cccc([N+](=O)[O-])c1 | -6.78% | inactive | inactive | 3.27% | 7.36% (inactive) | 10.7% (inactive) | inactive | inactive | -3.72% (inactive) | 
4 | NS(=O)(=O)O | 0.843% | inactive | inactive | 1.78% | 17% (inactive) | -4.41% (inactive) | inactive | inactive | -0.9% (inactive) | 
5 | Nc1cc(S(=O)(=O)O)ccc1O | 6.72% | inactive | inactive | 0.685% | 10% (inactive) | 6.95% (inactive) | inactive | inactive | -1.55% (inactive) | 
6 | Clc1ccccn1 | -14.3% | inactive | inactive | -9.05% | 21.3% (inactive) | -6.15% (inactive) | inactive | inactive | -3.75% (inactive) | -1% (inactive)
7 | Cc1ccc(C)c(O)c1 | 0.17% | inactive | inactive | -5.88% | 6.26% (inactive) | 1.01% (inactive) | inactive | inactive | 0.75% (inactive) | 
8 | NC(=O)NC(N)=O | 6.09% | inactive | inactive | -1.82% | 66.5% (inactive) | 9.23% (inactive) | inactive | inactive | -4.91% (inactive) | 
9 | Cc1cccc(Br)c1 | -0.411% | inactive | inactive | -8.74% | 17.3% (inactive) | 0.545% (inactive) | inactive | inactive | -1.99% (inactive) | 
10 | Nc1nc(CC(=O)O)cs1 | -4.19% | inactive | inactive | -14% | -13.3% (inactive) | 1.64% (inactive) | inactive | inactive | -1.45% (inactive) | 
11 | O=C(Cl)c1c(Cl)cccc1Cl | -8.14% | inactive | inactive | -4.7% | 4.97% (inactive) | -15.6% (inactive) | inactive | inactive |  | 
12 | Cc1cccc(C)c1 | -8.44% | inactive | inactive | -8.63% | -1.87% (inactive) | 21.6% (inactive) | inactive |  |  | 
13 | CCNc1cc(O)ccc1C | -5.56% | inactive | inactive | -2.01% | 1.41% (inactive) | 14.6% (inactive) | inactive | 59.6 µM (active) | -1.04% (inactive) | 
14 | CCC(O)C(C)(C)C (configuration not stated) | -3.08% | inactive | inactive | -1.12% | -2.9% (inactive) | 9.28% (inactive) | inactive | inactive | -0.0168% (inactive) | -0.45% (inactive)
15 | Cc1cc(C)cc(O)c1 | 0.806% | inactive | inactive | -5.75% | 24.6% (inactive) | 2.53% (inactive) | inactive | inactive | -2.15% (inactive) | 
16 | C=C(C)C(=O)OCCCCCCCCCC | -10.3% | inactive | inactive | -7.57% | -3.36% (inactive) |  |  |  |  | 
17 | CCC=O | 2.22% | inactive | inactive | -6.66% | 0.991% (inactive) | -3.74% (inactive) | inactive | inactive | -0.942% (inactive) | -1.21% (inactive)
18 | CCCCN(CCO)CCCC | -2.59% | inactive | inactive | -12.3% | 4.73% (inactive) | 22.2% (inactive) | inactive | inactive |  | 
19 | O=C1OC(=O)c2c(Cl)c(Cl)c(Cl)c(Cl)c21 | -5.89% and -6.44% | inactive | inactive | -4.9% and 1.94% | 0.977% (inactive) and -5.45% (inactive) | -1.32% (inactive) and -1.29% (inactive) | inactive | inactive | -2.26% (inactive) and 13.1% (inactive) | 
20 | C=CC(=O)OCCCC | -9.05% | inactive | inactive | 3.81% | -2.2% (inactive) | 1.99% (inactive) | inactive | inactive | -0.944% (inactive) | 
21 | O=C1CCC(=O)O1 | 8.02% | inactive | inactive | -8.25% | -2.46% (inactive) | -21.6% (inactive) | inactive | inactive | 0.572% (inactive) | 
22 | C=C(C)C(=O)OCC(C)O (configuration not stated) | -4.4% | inactive | inactive | -2% | 5.46% (inactive) | 11.2% (inactive) | inactive | inactive |  | 
